Positions count from the first letter of the chain named. The full ranking holds about 16,000 sequences; the median of “ka relative to ugcaugu” is about 0.0091, and the highest 2% start at about 0.032. This excerpt belongs to a sample that is enriched for the highest values.

To fix the notation:
T1: RBFOX1 RRM (Homo sapiens, UniProt Q9NWB1 109-208)
T1 sequence: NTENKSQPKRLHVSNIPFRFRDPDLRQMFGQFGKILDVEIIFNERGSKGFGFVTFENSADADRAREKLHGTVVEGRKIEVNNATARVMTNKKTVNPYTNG

B1: UCGUGUC (DNA:RNA)
RNA: GGGAGACCGGAAUUCAGAUUGUCCUCGUGUCUUAAAUCCCGUCGUAGCCACCA
DNA 1: CAATCTGAATTCCGGTCTCCC
DNA 2: TGGTGGCTACGACGGGATT
B2: AGCGUAU (DNA:RNA)
RNA: GGGAGACCGGAAUUCAGAUUGUCCAGCGUAUUUAAAUCCCGUCGUAGCCACCA
DNA 1: CAATCTGAATTCCGGTCTCCC
DNA 2: TGGTGGCTACGACGGGATT
B3: CCUGAUG (DNA:RNA)
RNA: B1 RNA with U25C, G27U, U28G, G29A, C31G
DNA 1: CAATCTGAATTCCGGTCTCCC
DNA 2: TGGTGGCTACGACGGGATT
B4: GCGUCGC (DNA:RNA)
RNA: B1 RNA with U25G, G29C, U30G
DNA 1: CAATCTGAATTCCGGTCTCCC
DNA 2: TGGTGGCTACGACGGGATT
B5: GUGAUAC (DNA:RNA)
RNA: B2 RNA with A25G, G26U, C27G, G28A, U31C
DNA 1: CAATCTGAATTCCGGTCTCCC
DNA 2: TGGTGGCTACGACGGGATT
B6: CCGUGAG (DNA:RNA)
RNA: B1 RNA with U25C, U30A, C31G
DNA 1: CAATCTGAATTCCGGTCTCCC
DNA 2: TGGTGGCTACGACGGGATT
B7: GAACUGU (DNA:RNA)
RNA: B2 RNA with A25G, G26A, C27A, G28C, A30G
DNA 1: CAATCTGAATTCCGGTCTCCC
DNA 2: TGGTGGCTACGACGGGATT
B8: GGAGAUG (DNA:RNA)
RNA: B2 RNA with A25G, C27A, U29A, A30U, U31G
DNA 1: CAATCTGAATTCCGGTCTCCC
DNA 2: TGGTGGCTACGACGGGATT
B9: GGGAUGU (DNA:RNA)
RNA: B2 RNA with A25G, C27G, G28A, A30G
DNA 1: CAATCTGAATTCCGGTCTCCC
DNA 2: TGGTGGCTACGACGGGATT
B10: GUGGAGA (DNA:RNA)
RNA: B2 RNA with A25G, G26U, C27G, U29A, A30G, U31A
DNA 1: CAATCTGAATTCCGGTCTCCC
DNA 2: TGGTGGCTACGACGGGATT
B11: GUGGAUG (DNA:RNA)
RNA: B1 RNA with U25G, C26U, U28G, G29A, C31G
DNA 1: CAATCTGAATTCCGGTCTCCC
DNA 2: TGGTGGCTACGACGGGATT
B12: GGAUGUG (DNA:RNA)
RNA: B1 RNA with U25G, C26G, G27A, C31G
DNA 1: CAATCTGAATTCCGGTCTCCC
DNA 2: TGGTGGCTACGACGGGATT
B13: GGAUGUU (DNA:RNA)
RNA: B1 RNA with U25G, C26G, G27A, C31U
DNA 1: CAATCTGAATTCCGGTCTCCC
DNA 2: TGGTGGCTACGACGGGATT
B14: GGAUUGU (DNA:RNA)
RNA: B2 RNA with A25G, C27A, G28U, A30G
DNA 1: CAATCTGAATTCCGGTCTCCC
DNA 2: TGGTGGCTACGACGGGATT
B15: GGAUGUC (DNA:RNA)
RNA: B1 RNA with U25G, C26G, G27A
DNA 1: CAATCTGAATTCCGGTCTCCC
DNA 2: TGGTGGCTACGACGGGATT
B16: CGGGAUG (DNA:RNA)
RNA: B2 RNA with A25C, C27G, U29A, A30U, U31G
DNA 1: CAATCTGAATTCCGGTCTCCC
DNA 2: TGGTGGCTACGACGGGATT
B17: UUGGAUG (DNA:RNA)
RNA: B1 RNA with C26U, U28G, G29A, C31G
DNA 1: CAATCTGAATTCCGGTCTCCC
DNA 2: TGGTGGCTACGACGGGATT
B18: CCGGAUG (DNA:RNA)
RNA: B1 RNA with U25C, U28G, G29A, C31G
DNA 1: CAATCTGAATTCCGGTCTCCC
DNA 2: TGGTGGCTACGACGGGATT
B19: GGGGAUG (DNA:RNA)
RNA: B2 RNA with A25G, C27G, U29A, A30U, U31G
DNA 1: CAATCTGAATTCCGGTCTCCC
DNA 2: TGGTGGCTACGACGGGATT

In the test the target is T1, RBFOX1 RRM. Nature of the test: EMSA; HiTS-Eq, 1 nM pool, 10 min; buffer printed only for the single-RNA assays: 10 mM Tris pH 7.5, 150 mM NaCl, 3.4 mM EDTA, 0.001% NP-40, 30 C. The conditions noted are these: tags: His6 N-terminal (pET28a); label: 5' 32P. In a few lines: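 Purified wild-type or mutant RbFox RRM at increasing concentrations was equilibrated with 1 nM of 5′-radiolabelled RNA carrying 7 randomized nucleotides for 10 min in 50 µL. Unbound RNA was separated by 8% native PAGE and sequenced. Relative association constants came from read-count changes of each RNA species compared with the control reaction, normalised to the cognate motif.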
As to B1, the binding signal is 0.0187 KA relative to UGCAUGU.

As for B2, the binding signal was 0.00639 KA relative to UGCAUGU.

On to B3, for which the binding signal was 0.0205 KA relative to UGCAUGU.

Consider B4, for which the binding signal is 0.0157 KA relative to UGCAUGU.

Regarding B5, the binding signal is 0.00876 KA relative to UGCAUGU.

For the molecule B6, the binding signal is 0.0105 KA relative to UGCAUGU.

In the case of B7, the binding signal is 0.0163 KA relative to UGCAUGU.

Turning to B8, the binding signal was 0.0269 KA relative to UGCAUGU.

In the case of B9, the binding signal was 0.048 KA relative to UGCAUGU.

As for B10, the binding signal is 0.0173 KA relative to UGCAUGU.

With B11, the binding signal is 0.0371 KA relative to UGCAUGU.

With B12, the binding signal is 0.0207 KA relative to UGCAUGU.

On to B13, for which the binding signal was 0.0216 KA relative to UGCAUGU.

For the molecule B14, the binding signal was 0.0266 KA relative to UGCAUGU.

Regarding B15, the binding signal was 0.027 KA relative to UGCAUGU.

For B16, the binding signal is 0.0412 KA relative to UGCAUGU.

Regarding B17, the binding signal was 0.0302 KA relative to UGCAUGU.

B18: the binding signal was 0.00955 KA relative to UGCAUGU.

As for B19, the binding signal is 0.0389 KA relative to UGCAUGU.

These data come from article PMC9911399, “Two distinct binding modes provide the RNA-binding protein RbFox with extraordinary sequence specificity”.
